173 sequences from article PMC5836133, “The intracellular immune receptor Rx1 regulates the DNA-binding activity of a Golden2-like transcription factor” can be followed below.

In all, about 16,000 sequences were measured (“e-score”: median about -0.044, highest 2% from about 0.38 on). Many of the other results were omitted from the sample, so the highest values are more common in it than they were.

For this experiment, the target named is T1, GST-NbGlk1(82-244) (Nicotiana benthamiana).
T1 chain: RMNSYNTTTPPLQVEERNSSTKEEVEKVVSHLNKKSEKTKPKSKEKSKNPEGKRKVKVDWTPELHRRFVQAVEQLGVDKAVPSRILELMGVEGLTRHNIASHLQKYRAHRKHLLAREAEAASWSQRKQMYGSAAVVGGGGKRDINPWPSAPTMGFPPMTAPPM
Description: protein-binding microarray; NbGlk1 is a Golden2-like transcription factor of Nicotiana benthamiana; high values mean tight binding. Particulars: protein: recombinant; tags: GST (pTH6838); dsDNA, one strand shown.
On to ATCTTCGC, for which the binding signal was 0.237 ± 0.0198 E-score.
Then ATTTTTAC, with 0.313 ± 0.0485 E-score.
On to AAAAGATT, for which the binding signal came out at 0.388 ± 0.0102 E-score.
Consider AATATCAT, for which the binding signal was found to be 0.282 ± 0.0333 E-score.
Then AATAAATC, with 0.253 ± 0.0219 E-score.
With AAATATAG the figure was 0.237 ± 0.00681 E-score; with AGATCCTG, 0.369 ± 0.0433 E-score.
Then ATCCGCGG, with 0.28 ± 0.0747 E-score; and ATCGGATC, with 0.275 ± 0.0422 E-score.
With AACAAATC, the binding signal is 0.302 ± 0.043 E-score.
For CAGATCGC, the binding signal is 0.417 ± 0.00441 E-score.
With ATCAGATA the figure was 0.311 ± 0.0291 E-score.
Then ATATCCGG, with 0.436 ± 0.0135 E-score; and ATATCCCC, with 0.36 ± 0.0106 E-score.
In the case of ATTCCAAG, the binding signal is 0.205 ± 0.0718 E-score.
With AGATACCA the figure was 0.204 ± 0.131 E-score.
On to ATCCGGAC, for which the binding signal worked out at 0.272 ± 0.0502 E-score.
Then ATCTATGA, with 0.247 ± 0.0113 E-score; and AAATATTC, with 0.306 ± 0.0275 E-score; and ATAATCGA, with 0.216 ± 0.00243 E-score.
Then AGGATCTA, with 0.314 ± 0.04 E-score.
With ATATTGGA the figure was 0.241 ± 0.0475 E-score; with ATTCTGTC, 0.335 ± 0.0209 E-score; with AGAATCAG, 0.39 ± 0.0152 E-score.
Turning to AGAATCCA, the binding signal came out at 0.456 ± 0.0261 E-score.
Then ATCCAATA, with 0.324 ± 0.0209 E-score; and AGTGCGAT, with 0.313 ± 0.00866 E-score.
Then AATCCGCT, with 0.388 ± 0.0352 E-score.
With AATGATAT the figure was 0.224 ± 0.0384 E-score; with ACGGGGAT, 0.214 ± 0.115 E-score.
In the case of ATCCTCTA, the binding signal was 0.342 ± 0.0176 E-score.
Then AGGATCCG, with 0.26 ± 0.0521 E-score; and AAATCGCC, with 0.322 ± 0.0236 E-score; and AGATTTGC, with 0.4695 ± 0.00449 E-score.
In the case of AATCGCAA, the binding signal amounted to 0.359 ± 0.0518 E-score.
Then ATTGCCCC, with 0.205 ± 0.0299 E-score; and ACGATTCG, with 0.324 ± 0.025 E-score.
For ATCGGGAA, the binding signal was 0.276 ± 0.0291 E-score.
As to AACATAAT, the binding signal amounted to 0.233 ± 0.0831 E-score.
Then AAAATCCT, with 0.433 ± 0.0284 E-score; and ATCACAGA, with 0.217 ± 0.141 E-score; and AATATCCA, with 0.396 ± 0.0292 E-score.
For the sequence ATCTCCTC, the binding signal stood at 0.296 ± 0.0162 E-score.
For AAAATTTA, the binding signal came out at 0.248 ± 0.0263 E-score.
With AAATTTTA the figure was 0.24 ± 0.021 E-score.
Then AGCAAATA, with 0.221 ± 0.0663 E-score; and ATCCTCAT, with 0.212 ± 0.0808 E-score; and ACAAGAGA, with 0.277 ± 0.0453 E-score.
With ATTTTGCA, the binding signal turned out to be 0.238 ± 0.0203 E-score.
Take ATATCTCC: the binding signal was found to be 0.388 ± 0.0404 E-score.
Consider CAAAATCC, for which the binding signal stood at 0.42 ± 0.00492 E-score.
Then AAAGAAAT, with 0.26 ± 0.02 E-score; and ACGAATCT, with 0.403 ± 0.0288 E-score; and ATCCTACA, with 0.298 ± 0.0179 E-score.
Then ATTCCCAA, with 0.344 ± 0.0159 E-score.
As to ATCGAATA, the binding signal came to 0.235 ± 0.0136 E-score.
Take AATCACGA: the binding signal came to 0.339 ± 0.0266 E-score.
With AGATTCCG the figure was 0.4631 ± 0.000925 E-score; with AAATCTCT, 0.392 ± 0.0226 E-score.
With ATTCTCTG the figure was 0.358 ± 0.0226 E-score.
With AATTTTCA the figure was 0.228 ± 0.0322 E-score; with AACGTATC, 0.322 ± 0.0281 E-score; with ACAAATCG, 0.297 ± 0.0369 E-score.
Consider AATCAAAT, for which the binding signal came to 0.297 ± 0.0152 E-score.
With ACAAAATA the figure was 0.293 ± 0.102 E-score; with AGCAGAAT, 0.255 ± 0.0466 E-score.
With AGAAAAAT the figure was 0.252 ± 0.0352 E-score; with AGATTTTG, 0.4649 ± 0.003 E-score; with AAGATAAT, 0.221 ± 0.0513 E-score.
With ATTCTATA the figure was 0.284 ± 0.0791 E-score; with ATCCGCAC, 0.284 ± 0.0333 E-score; with AATCAGGA, 0.394 ± 0.0134 E-score.
As to ATAACGCA, the binding signal was determined as 0.2 ± 0.0382 E-score.
Turning to ATCTCCGC, the binding signal worked out at 0.293 ± 0.0913 E-score.
As for ATTTTTCA, the binding signal was 0.253 ± 0.137 E-score.
With AATCTATC the figure was 0.366 ± 0.0334 E-score; with CAAGAATC, 0.3851 ± 0.0038 E-score; with ACGATCTG, 0.298 ± 0.0786 E-score.
With ACAAAATC the figure was 0.4578 ± 0.00327 E-score.
Then AGCTAGAT, with 0.216 ± 0.00676 E-score; and ATCTGTGA, with 0.344 ± 0.0977 E-score; and ATTTCGCA, with 0.279 ± 0.0966 E-score.
In the case of AGATCCCA, the binding signal was 0.219 ± 0.0112 E-score.
Then AAATAAAT, with 0.24 ± 0.102 E-score.
As for AAAGAATC, the binding signal worked out at 0.432 ± 0.00665 E-score.
With ATATAAAA, the binding signal amounted to 0.212 ± 0.0169 E-score.
AATATAAA: the binding signal was determined as 0.254 ± 0.107 E-score.
With ATATCCGC the figure was 0.4112 ± 0.0033 E-score; with ACATAGAT, 0.223 ± 0.0149 E-score.
Then AATCAAGA, with 0.308 ± 0.0329 E-score; and CAATCAGC, with 0.22 ± 0.0614 E-score; and AGTATCCA, with 0.265 ± 0.00779 E-score.
As to AAATTACG, the binding signal was determined as 0.317 ± 0.00783 E-score.
Then AGATACGG, with 0.372 ± 0.019 E-score; and ACTGCGAT, with 0.208 ± 0.0497 E-score; and AAATCTGT, with 0.446 ± 0.00579 E-score.
With AACGGATC the figure was 0.25 ± 0.015 E-score; with AAATCCTT, 0.392 ± 0.0185 E-score; with ATCAGTAA, 0.214 ± 0.0917 E-score.
Then ACAATCAG, with 0.237 ± 0.0723 E-score.
Turning to ATCTAGAC, the binding signal came out at 0.287 ± 0.00928 E-score.
Then CAATCTAG, with 0.3742 ± 0.000815 E-score.
Then ACGGATAC, with 0.2607 ± 0.00125 E-score.
With AATATAGA the figure was 0.271 ± 0.00595 E-score.
Consider ATCTCTGC, for which the binding signal was determined as 0.311 ± 0.0301 E-score.
Then ATTTCCCA, with 0.329 ± 0.00415 E-score; and AAAGATTA, with 0.318 ± 0.0346 E-score; and ATTAGATA, with 0.304 ± 0.0251 E-score.
With AGATCGTA the figure was 0.283 ± 0.0295 E-score; with AATCCGAT, 0.432 ± 0.00878 E-score.
With AGATCTTG the figure was 0.373 ± 0.0461 E-score; with AATACGAA, 0.205 ± 0.0658 E-score.
Regarding AAGGGGAT, the binding signal was found to be 0.203 ± 0.0242 E-score.
Then ATATTCAA, with 0.213 ± 0.11 E-score; and ATTACAAC, with 0.257 ± 0.0217 E-score; and AGATATAG, with 0.225 ± 0.0489 E-score.
Turning to ACGCAATC, the binding signal stood at 0.4798 ± 0.00123 E-score.
Then ATATTTCC, with 0.369 ± 0.00928 E-score; and ATTTCTAC, with 0.285 ± 0.0555 E-score; and AAGCATAT, with 0.213 ± 0.0284 E-score.
Then ATTCCCCA, with 0.256 ± 0.075 E-score; and ATATAACA, with 0.214 ± 0.0677 E-score.
Then ATTCCCTA, with 0.3669 ± 0.00312 E-score.
Consider AAATTCTG, for which the binding signal was 0.235 ± 0.065 E-score.
Then ATATAGAA, with 0.254 ± 0.0436 E-score; and AGGCGGAT, with 0.206 ± 0.0564 E-score.
AGATCTTC: the binding signal was found to be 0.428 ± 0.0156 E-score.
Then ATATTCGA, with 0.293 ± 0.0238 E-score; and ATTACACC, with 0.334 ± 0.0466 E-score.
With AGGATTTC the figure was 0.469 ± 0.0121 E-score; with AAGATTCC, 0.46 ± 0.0101 E-score.
With AGATTCAG the figure was 0.238 ± 0.0658 E-score; with AACGAATC, 0.367 ± 0.0566 E-score.
As to AAATATCT, the binding signal came to 0.407 ± 0.0254 E-score.
Then AATATCAC, with 0.34 ± 0.00742 E-score; and ATCAGATC, with 0.35 ± 0.0204 E-score.
With AGATTTCG the figure was 0.4861 ± 0.00274 E-score; with AGAATCGA, 0.342 ± 0.0111 E-score.
For the sequence ATATACAG, the binding signal stood at 0.262 ± 0.0848 E-score.
With ATTATGGA the figure was 0.277 ± 0.0309 E-score; with ATGATTTG, 0.257 ± 0.0544 E-score; with AAATCCGT, 0.401 ± 0.0483 E-score.
Then AATCCCGA, with 0.358 ± 0.0612 E-score.
Then AATCCTAG, with 0.388 ± 0.0422 E-score.
Turning to ACAGAATC, the binding signal stood at 0.45398 ± 0.00026 E-score.
With ATCGCCAA the figure was 0.206 ± 0.00895 E-score.
Consider CACGATTC, for which the binding signal was determined as 0.3711 ± 0.000458 E-score.
Then ATATAATC, with 0.297 ± 0.00596 E-score; and ATCTAAGA, with 0.26 ± 0.0102 E-score; and AAAATTTC, with 0.276 ± 0.00552 E-score.
With ATCTCACG the figure was 0.2 ± 0.0565 E-score.
Then CAAGATTC, with 0.406 ± 0.00476 E-score; and AGTCAGAT, with 0.208 ± 0.0487 E-score; and ATGAGATC, with 0.369 ± 0.0039 E-score.
Take ATTTCAAA: the binding signal was found to be 0.231 ± 0.179 E-score.
Then ATATCCTA, with 0.416 ± 0.0447 E-score; and AATCCTAT, with 0.376 ± 0.0141 E-score; and ATTTGGTG, with 0.213 ± 0.0582 E-score.
With AATTATCC the figure was 0.204 ± 0.00884 E-score; with AATCTTTC, 0.387 ± 0.0286 E-score.
Take AATCAGGT: the binding signal came to 0.32 ± 0.0381 E-score.
Then AGAGATAC, with 0.222 ± 0.0223 E-score; and AGATCTAA, with 0.303 ± 0.0304 E-score.
With ATATGCAT the figure was 0.219 ± 0.0814 E-score; with AATATTGC, 0.225 ± 0.0215 E-score; with AGCGAAAT, 0.343 ± 0.064 E-score.
With ATTTCTCC the figure was 0.242 ± 0.0333 E-score.
For AGTAAATC, the binding signal was 0.241 ± 0.0671 E-score.
Then ACAAGATC, with 0.2947 ± 0.00243 E-score; and AAATCCCG, with 0.435 ± 0.00616 E-score.
With AGATCCTC the figure was 0.387 ± 0.0145 E-score.
Turning to ATCTTCCG, the binding signal stood at 0.316 ± 0.0643 E-score.
Consider AGGAGAAT, for which the binding signal was found to be 0.267 ± 0.0583 E-score.
